Measured values published in PubChem BioAssay (EPA / NIEHS).
Where “and” joins values, the source holds several entries; their conditions need not be identical. Equal values may be shown once. Records with an inconclusive call do not appear. Where a structure was tested more than once in an assay, its records may differ in their call. Calls of active or inactive are those of the source. How the source made its calls, unless noted: active means hit-call score of the fitted dose curve at least 0.9, where 1 is the maximum; inactive means score below 0.9.

Assays:
[1] = molecular target: human Vitamin D Receptor (VDR), VDR (gene 7421) (UniProt P11473); experiment: ATG_VDR_TRANS: Attagene TRANS-FACTORIAL HepG2 Assay for human Vitamin D Receptor (VDR) (AID 2283022; active means hit-call score of the fitted dose curve at least 0.9, where 1 is the maximum)
Sequence of human Vitamin D Receptor (VDR), VDR (gene 7421) (P11473 whole entry, looked up, the tested form may be a part): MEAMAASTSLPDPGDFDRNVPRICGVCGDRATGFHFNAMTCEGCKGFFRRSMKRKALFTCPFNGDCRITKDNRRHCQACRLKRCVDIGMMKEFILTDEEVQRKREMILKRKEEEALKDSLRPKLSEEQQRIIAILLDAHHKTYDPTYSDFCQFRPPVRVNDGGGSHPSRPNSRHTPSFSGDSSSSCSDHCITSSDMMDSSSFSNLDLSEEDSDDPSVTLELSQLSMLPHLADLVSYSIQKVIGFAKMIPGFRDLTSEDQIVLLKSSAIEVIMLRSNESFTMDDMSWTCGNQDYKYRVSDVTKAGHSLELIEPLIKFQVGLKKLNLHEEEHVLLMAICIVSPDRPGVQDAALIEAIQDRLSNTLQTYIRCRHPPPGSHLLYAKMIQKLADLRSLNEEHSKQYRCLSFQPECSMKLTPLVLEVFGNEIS
Outline: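 Steps: transfect HepG2 with GAL4-UAS-driven reporter constructs; dose compounds 24 h; isolate RNA, reverse-transcribe, PCR-amplify with 6-FAM-labelled primer extension and HpaI digestion; quantify fragments by capillary electrophoresis relative to DMSO.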

[2] = BSK_3C_SRB: Viability Assessment in the BioMAP Diversity Plus: 3C Assay (AID 2283023); conditions: primary human endothelial cells (HUVEC);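 further: cells read 24 h after compound dosing; fitted both ways against DMSO so a hit may be signal rise or drop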
Outline: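 Absorbance at 560 nm of sulforhodamine B-stained (0.1%) total protein served as a cytotoxicity readout in human umbilical vein endothelial cells, 24 h after chemical treatment. Signal was fitted bidirectionally relative to DMSO.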

[3] = read-out: Matrix Metallopeptidase 1 (MMP1), MMP1 (gene 4312); experiment: BSK_BE3C_MMP1: BioMAP Diversity Plus: BE3C Assay for Matrix Metallopeptidase 1 (MMP1) Biomarker Activity (AID 2283024); conditions: primary human bronchial epithelial cells; actives raise or lower the signal
Outline: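 In this multiplexed primary-cell system, human bronchial epithelium received chemicals for 24 h before an ELISA for MMP1. Values reflect bidirectional fits normalised to the DMSO baseline.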

[4] = BSK_3C_Vis: BioMAP Diversity Plus: 3C Assay for Morphology Visualization (AID 2283025); conditions: primary human endothelial cells (HUVEC);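 further: fitted both ways so gain or loss versus DMSO counts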;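 on AC50: light microscopy image of cell morphology used as background control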
Outline: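 Light-microscopy morphology readout, 24 h exposure, human primary umbilical vein endothelium; analysed relative to DMSO with bidirectional fitting.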

[5] = read-out: Pselectin, SELP (gene 6403); experiment: BSK_4H_Pselectin: BioMAP Diversity Plus: 4H Assay for Pselectin Biomarker Activity (AID 2283026); conditions: primary human endothelial cells (HUVEC); actives raise or lower the signal
Outline: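 Bidirectional fits against DMSO gave the endpoint. Cells: primary human umbilical vein endothelium, chemical-treated for 24 h before ELISA detection of P-selectin.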

[6] = BSK_4H_SRB: Viability Assessment in the BioMAP Diversity Plus: 4H Assay (AID 2283027); conditions: primary human endothelial cells (HUVEC);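 further: cells exposed to compound for 24 h before staining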;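 on AC50: curves fitted both ways versus DMSO so AC50 may be loss or gain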
Outline: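 HUVEC, 24 h post-dose; 10% TCA fix, 0.1% SRB stain, A560 nm. Total protein = overt cytotoxicity, parallel to biomarker read. Bidirectional fit vs DMSO baseline.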

[7] = BSK_BE3C_SRB: Viability Assessment in the BioMAP Diversity Plus: BE3C Assay (AID 2283028); conditions: primary human bronchial epithelial cells;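 on AC50: fitted both ways so AC50 may mark signal gain or loss versus DMSO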
Outline: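 Cells (human bronchial epithelial, primary) are treated with chemicals, and after 24 h the parallel cultures are fixed in 10% TCA. These are then stained with 0.1% SRB and read at 560 nm. Gain or loss of signal is fitted relative to DMSO.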

[8] = read-out: Thrombomodulin, THBD (gene 7056); experiment: BSK_3C_Thrombomodulin: BioMAP Diversity Plus: 3C Assay for Thrombomodulin Biomarker Activity (AID 2283029); conditions: primary human endothelial cells (HUVEC); actives raise or lower the signal
Outline: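 In a multiplexed primary-cell system, human umbilical vein endothelium received chemical and was assayed 24 h later for thrombomodulin by ELISA. Parallel cultures were SRB-stained (0.1% SRB after 10% TCA fixation, read at 560 nm) to flag cytotoxicity.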

[9] = read-out: Vascular endothelial growth factor receptor 2 (Homo sapiens) (UniProt P35968); experiment: BSK_4H_VEGFRII: BioMAP Diversity Plus: 4H Assay for Vascular endothelial growth factor receptor 2 (VEGFR2) Biomarker Activity (AID 2283031); conditions: primary human endothelial cells (HUVEC); actives raise or lower the signal;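 on AC50: cell-surface VEGFR2 protein level quantified by ELISA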
Outline: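 ELISA read-out of VEGFRII in primary human umbilical vein endothelium, taken 24 h after chemical treatment. Responses are expressed relative to DMSO, with bidirectional fitting.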

[10] = read-out: Urokinase-type plasminogen activator receptor (uPAR), PLAUR (gene 5329); experiment: BSK_4H_uPAR: BioMAP Diversity Plus: 4H Assay for Urokinase-type plasminogen activator receptor (uPAR) Biomarker Activity (AID 2283030); conditions: primary human endothelial cells (HUVEC); actives raise or lower the signal
Outline: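 Cell-surface uPAR ELISA signal, measured 24 h after dosing human umbilical vein endothelial cells, was analyzed with bidirectional fitting relative to DMSO. Parallel SRB staining of total protein tracked overt cytotoxicity.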

Compound	outcome [1]	outcome [2]	outcome [3]	outcome [4]	outcome [5]	outcome [6]	outcome [7]	outcome [8]	outcome [9]	AC50 [2]	AC50 [3]	AC50 [4]	AC50 [5]	AC50 [7]	AC50 [9]	outcome [10]	AC50 [6]	AC50 [1]
O=C(O)COc1nc(Cl)c(Cl)cc1Cl	inactive	inactive	inactive	inactive	inactive	inactive	inactive	inactive	inactive									
CCCCNC(=O)OCC#CI	inactive							inactive		18.9 µM (active) and 21.1 µM (active)	32.9 µM (active)	11.9 µM (active) and 14.4 µM (active)	12.8 µM (active) and 16.1 µM (active)	21.5 µM (active) and 26.9 µM (active)	22.9 µM (active) and 32.7 µM (active)			
CO/C=C(/C(=O)OC)c1ccccc1Oc1cc(Oc2ccccc2C#N)ncn1	inactive		inactive	inactive	inactive		inactive	inactive	inactive	20 µM (active) [middle of 4 runs]		39.6 µM (active) and 42 µM (active)	31.7 µM (active) and 21.1 µM (active)		21.1 µM (active)			
C=CC1(C)OC(=O)N(c2cc(Cl)cc(Cl)c2)C1=O (stereo not drawn)	inactive	inactive	inactive	inactive	inactive		inactive	inactive	inactive							inactive		
CCNc1nc(Cl)nc(NC(C)C)n1	inactive	inactive	inactive	inactive	inactive		inactive	inactive	inactive							inactive		
COc1ccc(C(c2ccc(OC)cc2)C(Cl)(Cl)Cl)cc1	inactive							inactive		20.1 µM (active)	6.22 µM (active)	15.2 µM (active)	33.4 µM (active)	19.4 µM (active)	31.2 µM (active)	inactive		
N#Cc1nn(-c2c(Cl)cc(C(F)(F)F)cc2Cl)c(N)c1S(=O)C(F)(F)F (stereo not drawn)	inactive		inactive					inactive		32.8 µM (active)		37.5 µM (active)	20 µM (active)	18 µM (active)	31.7 µM (active)			
CCCC1COC(Cn2cncn2)(c2ccc(Cl)cc2Cl)O1 (stereo not drawn)	inactive	inactive	inactive	inactive	inactive	inactive	inactive	inactive	inactive									
Cc1ccc(-c2c(Cl)nc(C#N)n2S(=O)(=O)N(C)C)cc1	inactive		inactive					inactive		26.1 µM (active)		15.2 µM (active)	17.7 µM (active)	27.4 µM (active)	20 µM (active)			
CCOC(=O)CC(SP(=S)(OC)OC)C(=O)OCC (stereo not drawn)	inactive	inactive	inactive	inactive	inactive		inactive	inactive	inactive									
CC(C)(C)c1ccc(CSc2cnn(C(C)(C)C)c(=O)c2Cl)cc1	inactive		inactive					inactive		10.9 µM (active)		15.2 µM (active)	11.1 µM (active)	7.9 µM (active)	12.3 µM (active)		16.5 µM (active)	
C=CCC1=C(C)C(OC(=O)C2C(C=C(C)C)C2(C)C)CC1=O (stereo not drawn)	inactive		inactive	inactive	inactive		inactive	inactive	inactive	32.8 µM (active) [middle of 4 runs]	9.44 µM (active) and 7.51 µM (active)	39.4 µM (active) and 39 µM (active)	34.9 µM (active) and 33 µM (active) and 33.2 µM (active)		21 µM (active) and 29.4 µM (active) and 20 µM (active)			105 µM (active)
CN(C)C(=S)SSC(=S)N(C)C	inactive	inactive						inactive	inactive		14.2 µM (active)	16.3 µM (active)	14 µM (active)	8.39 µM (active)				
CNC(=S)S	inactive		inactive		inactive		inactive	inactive	inactive	13.3 µM (active)		13.2 µM (active)				inactive		
COc1nc(C)nc(NC(=O)NS(=O)(=O)c2ccccc2Cl)n1	inactive	inactive	inactive	inactive	inactive		inactive	inactive	inactive							inactive		
CCCN(CCC)c1c([N+](=O)[O-])cc(S(N)(=O)=O)cc1[N+](=O)[O-]	inactive							inactive		31.3 µM (active) [middle of 4 runs]	36 µM (active) [middle of 4 runs]	41 µM (active) and 41.8 µM (active) and 16.3 µM (active)	34.2 µM (active) [middle of 4 runs]	34.3 µM (active) [middle of 4 runs]			32.3 µM (active) [middle of 4 runs]	61.2 µM (active)
C=CCC1=C(C)[C@@H](OC(=O)[C@@H]2[C@@H](C=C(C)C)C2(C)C)CC1=O	inactive		inactive					inactive		25.8 µM (active)		13.7 µM (active)	31.6 µM (active)	18.8 µM (active)	35.8 µM (active)	inactive		
COc1nc(C)nc(NC(=O)NS(=O)(=O)c2ccccc2CCC(F)(F)F)n1	inactive	inactive	inactive	inactive	inactive		inactive	inactive	inactive							inactive		
CC1COC(Cn2cncn2)(c2ccc(Oc3ccc(Cl)cc3)cc2Cl)O1 (stereo not drawn)	inactive							inactive	inactive	20.8 µM (active)	32.2 µM (active)	37.2 µM (active)	24.7 µM (active)	31 µM (active)				
CC1=C(C(=O)Nc2ccccc2)SCCO1	inactive	inactive	inactive	inactive	inactive		inactive	inactive	inactive									
COC(=O)C(C)Oc1ccc(Oc2ccc(Cl)cc2Cl)cc1 (stereo not drawn)	inactive	inactive	inactive	inactive	inactive	inactive	inactive	inactive	inactive	14 µM (active) and 20 µM (active)		39 µM (active)			20 µM (active)			
OC(c1ccc(Cl)cc1)(c1cncnc1)c1ccccc1Cl (stereo not drawn)	inactive		inactive			inactive	inactive	inactive	inactive	26 µM (active)		9.8 µM (active)	23.9 µM (active)					
CCNc1nc(Cl)nc(NCC)n1	inactive	inactive	inactive	inactive	inactive	inactive	inactive	inactive	inactive									
CCCCNC(=O)n1c(NC(=O)OC)nc2ccccc21	inactive		inactive		inactive		inactive	inactive	inactive	8.93 µM (active)		9.8 µM (active)					14 µM (active)	
